Drawing on the antibiotic and cytotoxicity screens of Wong et al. (2023), this text covers cytotoxicity call for 62 compounds.

About 3,300 (8.5%) of roughly 39,000 compounds were called active. The list comes from a sample in which actives are over-represented; it also holds similar structures and randomly drawn compounds.

The assay has as its system HepG2. Kind of assay: cytotoxicity call (relative viability < 0.9). The following applies: 10 µM.
Consider `Cn1cnc(S(=O)(=O)N2C[C@@H](O)COC[C@H]3O[C@@H](CC(=O)NCc4cc(F)cc(F)c4)CC[C@@H]32)c1`, for which the cytotoxicity call was “inactive”. To `C[C@@H]1CN([C@@H](C)CO)C(=O)c2cc(NC(=O)Nc3ccc(F)cc3)ccc2O[C@@H]1CN(C)Cc1ccc(C(F)(F)F)cc1` belongs “active”; to `O=C1c2ccccc2[C@](Cc2ccccc2I)(C(=O)NCc2ccccc2)[C@H](c2ccc(CO)cc2)N1C1CCCCC1`, “inactive”. Turning to `C[C@@H]1CN([C@@H](C)CO)C(=O)c2cc(NS(=O)(=O)c3ccccc3)ccc2O[C@H]1CN(C)Cc1ccc(Oc2ccccc2)cc1`, the cytotoxicity call is “inactive”. To `C[C@@H]1CCCCO[C@@H](CN(C)C(=O)Nc2ccc3c(c2)OCO3)[C@H](C)CN([C@H](C)CO)C(=O)c2cc(NC(=O)C3CCCCC3)ccc2O1` belongs “inactive”. As for `C[C@@H]1CN([C@H](C)CO)C(=O)c2cc(C#CC3(O)CCCC3)cnc2O[C@H]1CN(C)S(=O)(=O)c1ccccc1`, the cytotoxicity call was “inactive”. Under `CCO[C@@H]1OC(C(=O)N2CCN(Cc3ccccc3)CC2)=C[C@H](c2cn(C(C)=O)c3ccccc23)[C@H]1CCCOC(=O)NCCCCCC(=O)NO` stands “inactive”; under `C[C@@H]1CN([C@H](C)CO)C(=O)c2cccc(NC(=O)CCCCCC(=O)Nc3ccccc3N)c2O[C@@H]1CN(C)CC1CCCCC1`, “inactive”; under `C[C@H](CO)N1C[C@H](C)[C@@H](CN(C)S(=O)(=O)c2cn(C)cn2)Oc2ccc(NS(=O)(=O)c3cccs3)cc2CC1=O`, “inactive”.

Turning to `C[C@@H]1CN([C@H](C)CO)C(=O)c2cc(C#Cc3ccccc3)cnc2O[C@@H]1CN(C)S(=O)(=O)c1ccccc1F`, the cytotoxicity call is “inactive”. Under `CC(C)NC(=O)N(C)C[C@H]1Oc2ccc(NC(=O)Cn3cnnn3)cc2C(=O)N([C@H](C)CO)C[C@H]1C` stands “inactive”. Under `C[C@@H]1CCCCO[C@H](CN(C)Cc2ccc(Cl)c(Cl)c2)[C@@H](C)CN([C@H](C)CO)C(=O)c2cc(NC(=O)NC3CCCCC3)ccc2O1` stands “inactive”; under `C[C@@H]1CN([C@@H](C)CO)C(=O)c2cccc(NC(=O)c3ccncc3)c2O[C@@H]1CN(C)Cc1ccc2c(c1)OCO2`, “inactive”. To `C[C@H]1CC/C=C\[C@H]2O[C@@]34C=CCN(Cn5nnc6ccccc65)C(=O)[C@H]3N(CCCCCCO)C(=O)[C@@H]4[C@@H]2C(=O)O1` belongs “inactive”; to `CN(C)C(=O)c1ccc(-c2cccc(-c3nc(C(=O)NC4CCC4)cc4c3[C@H](CCO)N([S@@](=O)C(C)(C)C)C4)c2)cc1`, “inactive”. On to `Cc1ccc(S(=O)(=O)Nc2ccc3c(c2)C(=O)N([C@@H](C)CO)C[C@H](C)[C@@H](CN(C)Cc2ccc(Cl)c(Cl)c2)O3)cc1`, for which the cytotoxicity call was “inactive”.

Turning to `Cc1ccc(NC(=O)c2ccc(CN3CCN(C)CC3)cc2)cc1Nc1nccc(-c2cccnc2)n1`, the cytotoxicity call was “inactive”.

As to `C[C@H](CO)N1C[C@H](C)[C@@H](CN(C)C(=O)NC2CCCCC2)OCCCC[C@H](C)Oc2ccc(NC(=O)Nc3ccc(F)cc3)cc2C1=O`, the cytotoxicity call was “inactive”. To `Cc1noc(C)c1S(=O)(=O)Nc1ccc2c(c1)CC(=O)N([C@@H](C)CO)C[C@@H](C)[C@H](CN(C)C(=O)Nc1ccccc1)O2` belongs “inactive”; to `COc1ccc(S(=O)(=O)N(C)C[C@@H]2Oc3ncc(C#CCN(C)C)cc3C(=O)N([C@H](C)CO)C[C@@H]2C)cc1`, “inactive”; to `C[C@@H]1CN([C@H](C)CO)C(=O)c2cc(NS(=O)(=O)c3ccc(Cl)cc3)ccc2O[C@@H](C)CCCCO[C@H]1CN(C)S(=O)(=O)c1ccccc1`, “active”.

On to `CO[C@H]1C[C@H](O[C@H]2[C@H](C)O[C@@H](O[C@@H]3/C(C)=C/C[C@@H]4C[C@@H](C[C@]5(C=C[C@H](C)[C@@H](C6CCCCC6)O5)O4)OC(=O)[C@@H]4C=C(C)[C@@H](O)[C@H]5OC/C(=C\C=C\[C@@H]3C)[C@]54O)C[C@@H]2OC)O[C@@H](C)[C@@H]1O`, for which the cytotoxicity call is “inactive”.

As for `O=C(NCCCN1CCOCC1)[C@H]1[C@H](CO)[C@H]2Cn3c(cccc3=O)[C@@H]1N2C(=O)NC1CCCC1`, the cytotoxicity call was “inactive”. Turning to `COC(=O)[C@H]1C2C(=O)N(C3CC3)C[C@]23C=C[C@H]1O3` (some centres not stated), the cytotoxicity call is “inactive”. To `Cc1cccn2c(CN)cnc12` belongs “inactive”; to `COc1cccc(OC)c1C(=O)O[C@H]1[C@@H]2OC(=O)[C@@H](Cc3ccc4ccccc4c3)C/C=C/C[C@H](Cc3ccc4ccccc4c3)C(=O)O[C@H]2[C@@H](OC)O[C@@H]1CO`, “inactive”. Turning to `CC(C)CN(C(=O)COC(=O)c1c2c(nc3ccccc13)CCC2)c1c(N)n(Cc2ccccc2)c(=O)[nH]c1=O`, the cytotoxicity call is “inactive”. In the case of `CCN1CCC[C@@H]1CN1CNC(=S)NC1`, the cytotoxicity call was “active”. Under `C[C@H]1CCCCO[C@H](CN(C)CC2CCCCC2)[C@@H](C)CN([C@@H](C)CO)C(=O)c2cc(NC(=O)Cc3ccccc3)ccc2O1` stands “active”; under `C[C@H]1CCCCO[C@@H](CN(C)Cc2ccc3c(c2)OCO3)[C@@H](C)CN([C@@H](C)CO)C(=O)c2cc(NC(=O)Nc3ccccc3)ccc2O1`, “active”; under `C[C@@H]1CN([C@H](C)CO)C(=O)c2cc(NC(=O)Nc3ccccc3)ccc2O[C@@H](C)CCCCO[C@@H]1CN(C)Cc1ccc(C(F)(F)F)cc1`, “active”. `Cc1noc(C)c1NC(=O)Nc1ccc2c(c1)C(=O)N([C@@H](C)CO)C[C@@H](C)[C@@H](CN(C)Cc1ccc3c(c1)OCO3)OCCCC[C@@H](C)O2`: the cytotoxicity call was “inactive”.

On to `C=CCC[C@H](Cc1ccc(F)cc1)C(=O)OC[C@@H](NC(=O)[C@H](CC=C)CC(=O)N(CCO)Cc1ccccc1)C(C)(C)C`, for which the cytotoxicity call was “inactive”. Take `C[C@@H]1CN([C@@H](C)CO)C(=O)c2cc(NC(=O)Nc3ccc(C(F)(F)F)cc3)ccc2O[C@@H]1CN(C)Cc1ccc(C(=O)Nc2ccccc2N)cc1`: the cytotoxicity call is “active”.

`C[C@H](CO)N1C[C@H](C)[C@H](CN(C)CC2CCCCC2)OCCCC[C@H](C)Oc2ccc(NS(=O)(=O)c3ccccc3)cc2C1=O`: the cytotoxicity call was “inactive”. Under `C[C@H](CO)N1C[C@H](C)[C@H](CN(C)C(=O)Nc2ccc(F)cc2)OCCCC[C@H](C)Oc2ccc(NS(=O)(=O)c3ccc(F)cc3)cc2C1=O` stands “inactive”; under `CN(C)CCCNC(=O)C[C@H]1CC[C@H]2[C@H](COc3ccc(NC(=O)NC4CCCC4)cc3C(=O)N2C)O1`, “inactive”. Under `C[C@H](CO)N1C[C@H](C)[C@@H](CN(C)Cc2ccc(Oc3ccccc3)cc2)Oc2ccc(NC(=O)CCCN(C)C)cc2C1=O` stands “inactive”; under `O=C(C[C@@H]1CC[C@@H]2[C@H](COC[C@H](O)CN2C(=O)c2ccncc2)O1)NC1CCC1`, “inactive”.

With `Cc1nc(-c2cccc(F)c2)cs1`, the cytotoxicity call was “inactive”.

`COc1ccc(CCNC(=O)[C@@]2(Sc3ccc(C)cc3)CC(=O)N(Cc3ccccc3C(F)(F)F)[C@@H]2c2ccc(CO)cc2I)cc1`: the cytotoxicity call was “inactive”. Turning to `COc1ccc(N(C(=O)CSc2ncccn2)[C@@H](C(=O)NCCc2ccccc2)c2cccs2)cc1Cl`, the cytotoxicity call is “inactive”. Consider `C[C@@H]1CN([C@@H](C)CO)C(=O)c2cccc(NS(=O)(=O)c3ccc(F)cc3)c2O[C@@H]1CN(C)S(=O)(=O)c1ccc(F)cc1`, for which the cytotoxicity call was “active”. On to `C[C@@H]1CN([C@@H](C)CO)C(=O)c2cc(NS(=O)(=O)c3ccc(Cl)cc3)ccc2O[C@@H](C)CCCCO[C@H]1CN(C)Cc1ccccc1`, for which the cytotoxicity call was “inactive”. Regarding `C[C@H](CO)N1C[C@H](C)[C@H](CN(C)Cc2ccc(C(F)(F)F)cc2)Oc2ccc(NC(=O)Nc3ccc4c(c3)OCO4)cc2CC1=O`, the cytotoxicity call is “inactive”.

Turning to `O=C(C[C@H]1CC[C@H]2[C@@H](COC[C@H](O)CN2S(=O)(=O)c2cccc(Cl)c2)O1)NCCCN1CCOCC1`, the cytotoxicity call is “inactive”.

For `COc1ccccc1N1CCN(c2ncc(C(=O)N3CCN(c4cccc(Cl)c4)CC3)c3ccccc23)CC1`, the cytotoxicity call is “inactive”. To `C[C@@H]1CN([C@H](C)CO)C(=O)c2cc(NS(=O)(=O)c3cn(C)cn3)ccc2O[C@@H](C)CCCCO[C@@H]1CN(C)S(=O)(=O)c1ccccc1` belongs “inactive”; to `C[C@@H](NS(=O)(=O)C1CN(C(=O)OCc2ccccc2)C1)C(N)=O`, “inactive”. On to `C[C@@H]1CN([C@@H](C)CO)C(=O)c2cccc(NS(=O)(=O)c3cn(C)cn3)c2O[C@@H]1CN(C)Cc1ccc(C(=O)Nc2ccccc2N)cc1`, for which the cytotoxicity call is “inactive”.

Take `C[C@H](CO)N1C[C@H](C)[C@@H](CN(C)Cc2ccc(F)cc2)Oc2cc(C#CC3CC3)ccc2S1(=O)=O`: the cytotoxicity call is “inactive”. To `COCC#Cc1cnc2c(c1)C(=O)N([C@H](C)CO)C[C@@H](C)[C@H](CN(C)C(C)=O)O2` belongs “inactive”; to `C=CC[C@@H](CC(=O)N[C@H](CO)Cc1ccccc1)C(=O)NC[C@H](OC(=O)[C@@H](CC=C)Cc1ccc(F)cc1)c1ccccc1`, “active”. Regarding `COc1ccc2cc1Oc1ccc(cc1)C[C@H]1c3cc(c(OC)cc3CCN1C)Oc1c(OC)c(OC)cc3c1[C@H](C2)N(C)CC3`, the cytotoxicity call was “active”. To `CCNC(=O)c1sc(C)nc1N` belongs “active”. Consider `COc1cccc(S(=O)(=O)Nc2ccc3c(c2)OC[C@@H](C)N(C(=O)Cc2cccnc2)C[C@@H](C)[C@@H](OC)CN(C)C3=O)c1`, for which the cytotoxicity call was “inactive”.

In the case of `COc1cccc(C#Cc2ccc3c(c2)O[C@H](CN(C)C(C)=O)[C@H](C)CN([C@@H](C)CO)S3(=O)=O)c1`, the cytotoxicity call is “inactive”.

On to `COc1cccc(CN(C)C[C@@H]2OCc3ccccc3-c3c(n(C)c4ccccc34)C(=O)N([C@H](C)CO)C[C@@H]2C)c1`, for which the cytotoxicity call was “inactive”.

`C[C@@H]1CN([C@H](C)CO)C(=O)Cc2cc(NC(=O)CCCCCC(=O)Nc3ccccc3N)ccc2O[C@H]1CN(C)Cc1ccc(C(F)(F)F)cc1`: the cytotoxicity call was “inactive”. Under `C[C@@H]1CCCCO[C@@H](CN(C)CC2CC2)[C@@H](C)CN([C@H](C)CO)C(=O)c2cc(NS(=O)(=O)c3cn(C)cn3)ccc2O1` stands “inactive”. Under `COc1ccccc1S(=O)(=O)N[C@H]1CC[C@H](CCNC(=O)C2CC2)O[C@@H]1CO` stands “inactive”. To `O=C(O)[C@H]1CCCC[C@@H]1C(=O)N1CCOCC1` belongs “inactive”.
